An excerpt weighted towards active compounds, which were near 2.4% of everything screened.
Pol beta inh: qHTS Assay for Inhibitors of DNA Polymerase Beta. P06746. Pol beta primer extension/strand displacement, fluorescence kinetic. Potency, µM (top dose mostly 114 µM), inactives show at the top dose activity change, negative = inhibition, actives largely listed as inhibitors. actives 1.3% (n = 340,000); also: % is scaled to controls: 0 for no effect and ±100 for the full control effect
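Values derive from four-parameter Hill fits of normalized kinetic data: reads at 0 and 10 min following addition of 50 nM substrate to 10 nM Pol beta preincubated 15 min with compound.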
Pol kappa inh: qHTS for Inhibitors of Polymerase Kappa. DNA polymerase kappa (Homo sapiens), Q9UBT6. purified Pol kappa, fluorescent DNA synthesis assay, 10 min. Potency, µM (top dose mostly 107 µM), for inactives: top-dose activity, negative = inhibition, usual class: inhibitors. actives 0.53% (n = 400,000); also: % is scaled to controls: 0 for no effect and ±100 for the full control effect
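Inhibition of 10 nM Pol kappa is measured by a fluorescent read-out at 0 and 10 min following addition of 50 nM substrate (final), with a 15-min room-temperature compound preincubation.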
POLI inh: qHTS for Inhibitors of Polymerase Iota. actives 1% (n = 390,000). DNA polymerase iota (Homo sapiens), Q9UNA4. AID 588590, 2011. Potency, µM (highest dose often 115 µM), for the others: at the top dose activity, negative = inhibition, usual class: inhibitors. Pol iota fluorescent replication assay, 10 min
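Pol iota at 10 nM preincubated 15 min with compounds at room temperature; reaction started with fluorescent substrate, 50 nM final. Fluorescence read kinetically at 0 and 10 min; buffer-only wells as negative control.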
POLH inh: qHTS for Inhibitors of Polymerase Eta; DNA polymerase eta (Homo sapiens), Q9Y253; Potency, µM (series often up to 114 µM), without a hit: top-dose activity change, negative = inhibition, most hits filed as inhibitors; recombinant Pol eta, fluorescent DNA replication assay; actives 1.2% (n = 390,000); also: % is scaled to controls: 0 for no effect and ±100 for the full control effect
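Pol eta at 10 nM preincubated with compounds 15 min at room temperature; reaction started with fluorescent substrate (50 nM final) and read kinetically at 0 and 10 min.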
TDP1 block: qHTS Assay for Inhibitors of Tyrosyl-DNA Phosphodiesterase (TDP1) | Tyrosyl-DNA phosphodiesterase 1 (Homo sapiens), Q9NUW8 | recombinant TDP1, AlphaScreen DNA substrate cleavage | Potency, µM (doses to about 130 µM), without a hit: at the top dose activity change, negative = inhibition, hits mostly inhibitors | actives 0.28% (n = 350,000) | AID 485290, 2010; also: % is scaled to controls: 0 for no effect and ±100 for the full control effect; nearly all actives have a fitted effect of over 40% in size
Target sequence (Q9NUW8 whole entry, looked up): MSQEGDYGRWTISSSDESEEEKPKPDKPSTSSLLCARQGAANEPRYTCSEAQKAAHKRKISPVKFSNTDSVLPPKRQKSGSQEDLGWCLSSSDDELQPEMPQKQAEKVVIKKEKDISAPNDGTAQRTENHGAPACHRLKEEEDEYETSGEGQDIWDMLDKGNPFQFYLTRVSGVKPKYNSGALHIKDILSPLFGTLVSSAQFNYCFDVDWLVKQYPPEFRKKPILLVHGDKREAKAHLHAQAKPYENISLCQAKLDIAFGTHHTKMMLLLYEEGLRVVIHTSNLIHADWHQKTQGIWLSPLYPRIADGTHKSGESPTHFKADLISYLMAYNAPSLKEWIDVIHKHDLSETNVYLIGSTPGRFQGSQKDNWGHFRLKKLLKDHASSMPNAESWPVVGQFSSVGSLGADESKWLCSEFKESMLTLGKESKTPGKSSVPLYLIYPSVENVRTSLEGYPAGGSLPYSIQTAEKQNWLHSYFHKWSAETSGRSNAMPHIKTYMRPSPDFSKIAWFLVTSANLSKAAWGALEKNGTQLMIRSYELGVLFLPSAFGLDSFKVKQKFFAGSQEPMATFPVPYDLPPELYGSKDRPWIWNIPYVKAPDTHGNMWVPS
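Here, a 5' biotin and 3' phosphotyrosine-FITC DNA oligonucleotide reports Tdp1 activity: intact substrate bridges AlphaScreen beads, while cleavage leaves a 3' phosphate and drops signal. All incubations at room temperature.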
FEN1 inhibitor: qHTS Assay for the Inhibitors of Human Flap endonuclease 1 (FEN1); actives 0.35% (n = 390,000); Recombinant FEN1 flap cleavage, fluorescence, 15 min; Potency, µM (top dose mostly 114 µM), inactives show at the highest dose activity change, negative = inhibition, most hits filed as inhibitors; P39748; also: % is scaled to controls: 0 for no effect and ±100 for the full control effect; nearly all actives have a fitted effect of over 65% in size
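Nuclease activity of 10 nM FEN1 was measured after 15 min of room-temperature exposure to titrated compounds, by adding 50 nM flap substrate and reading plates at 0 and 15 min.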
* hit, by the source's call; [ ] = another dose, or the depositor's remark. Calls follow the shape of the dose curve; as a rule, active = well fitted curve in the direction sought with a large enough effect; inconclusive = small, poorly fitted or top-dose-only effect, or another doubt; inactive = no such curve, though single readings can be large; an effect the other way counts as inactive or inconclusive. Potency is read from the fitted curve at half-maximal effect.

Screening O=C(O)c1cc(S(=O)(=O)O)ccc1O returned Pol beta inh 3%, Pol kappa inh -14%, POLI inh 1%, POLH inh -11%, TDP1 block 3% and FEN1 inhibitor -2%.
Screening CCN(CC)c1ccc(NS(=O)(=O)c2cc3[nH]c(=O)c(=O)[nH]c3cc2C)c(C)c1 returned Pol beta inh 50µM*, Pol kappa inh inconclusive, POLI inh inconclusive, POLH inh -24%, TDP1 block -9% and FEN1 inhibitor 1%.
Screening COc1cc(NC(=O)CCc2nnc3ccc(NCc4ccco4)nn23)cc(OC)c1 returned Pol beta inh 11%, Pol kappa inh 1%, POLI inh 13%, POLH inh 5%, TDP1 block 4% and FEN1 inhibitor -15%.
CCCCc1nc2sc3c(SCC(=O)NCc4ccco4)ncnc3c2c2c1CCC2 was read as Pol beta inh inconclusive, Pol kappa inh -21%, POLI inh -15%, POLH inh 22µM*, TDP1 block 3% and FEN1 inhibitor 6%.
For CCOc1ccc(Oc2ccccc2NS(=O)(=O)c2ccc(CCC(=O)O)cc2)cc1 the results were Pol kappa inh -12%, POLI inh 16%, POLH inh 35µM*, TDP1 block inconclusive and FEN1 inhibitor -4%.
Screening COc1ccc(-n2nc(C(=O)NCCc3ccc(Cl)cc3)c3c4ccccc4n(C)c3c2=O)cc1 returned Pol beta inh 43%, Pol kappa inh 8%, POLI inh 15%, TDP1 block -7% and FEN1 inhibitor 3%.
For COc1cc(/C=C2/C(=N)N3C(SC)=NSC3=NC2=O)ccc1OC(=O)c1ccco1 the results were Pol beta inh 3%, Pol kappa inh -15%, POLI inh inconclusive, POLH inh -7%, TDP1 block -4% and FEN1 inhibitor 5%.
CCCNC(=O)CSc1nc2nc(C)c(Cc3ccccc3Cl)c(C)n2n1 was read as Pol beta inh 30%, Pol kappa inh 10%, POLI inh 10%, POLH inh -19%, TDP1 block 3% and FEN1 inhibitor -5%.
`O=C(COc1ccccc1/C=C1\SC(=O)NC1=O)Nc1ccc(F)cc1` gave Pol beta inh inconclusive, Pol kappa inh -7%, POLI inh 52%, POLH inh 71µM*, TDP1 block -13% and FEN1 inhibitor -16%.
`COc1ccc(Cl)cc1NC(=O)c1ccc2c(c1)CCN2S(C)(=O)=O` gave Pol beta inh 29%, Pol kappa inh -1%, POLI inh 8%, POLH inh -9%, TDP1 block 5% and FEN1 inhibitor -6%.
`O=C(CSc1nccn1Cc1ccccc1)NCc1ccco1` gave Pol beta inh 28µM*, Pol kappa inh 0%[60.1 µM], POLI inh inconclusive, POLH inh -13%, TDP1 block 8% and FEN1 inhibitor -1%.
For Cc1ccc(Cl)cc1N1CCN(C(=O)c2ccc3c(c2)N(Cc2ccc(F)cc2)CCS3)CC1 the results were Pol beta inh 12%, Pol kappa inh -2%, POLI inh -19%, POLH inh 8%, TDP1 block 1% and FEN1 inhibitor 20%.
`CCCCN(CC)C(=O)Cn1c(=O)n(-c2ccc(OCC)cc2)c(=O)c2c3c(sc21)CCC3` gave Pol beta inh 0%, Pol kappa inh -13%, POLI inh 15%, POLH inh -7%, TDP1 block 4% and FEN1 inhibitor 2%.
O=C(COC(=O)/C=C/c1ccco1)NCCc1ccccc1 was read as Pol beta inh inconclusive, Pol kappa inh -27%, POLI inh 57%, POLH inh -1%, TDP1 block 28µM* and FEN1 inhibitor -2%.
Cc1cccc(C2C3=C(Nc4[nH]n(-c5ccccc5)c(=O)c42)c2ccccc2C3=O)c1 (stereo unspecified) was read as Pol beta inh inconclusive, Pol kappa inh inconclusive, POLI inh inconclusive, POLH inh 13µM*, TDP1 block 12% and FEN1 inhibitor inconclusive.
`O=[N+]([O-])c1ccc(O)c(Nc2ncnc3ccc(Br)cc23)c1` gave Pol beta inh inconclusive, Pol kappa inh -13%, POLI inh 30%, POLH inh -11% and FEN1 inhibitor inconclusive.
O=C(/C=C/c1ccc(Br)o1)NCc1ccccc1 was read as Pol beta inh 0.71µM*, Pol kappa inh inconclusive, POLI inh inconclusive, POLH inh -8%, TDP1 block -5% and FEN1 inhibitor -26%.
For CCOc1ccc(NC(=O)c2ccc3c(SCC(=O)O)c4c(nc3c2)CCC4)cc1 the results were Pol beta inh inconclusive, Pol kappa inh -43%, POLI inh inconclusive, POLH inh 0%, TDP1 block -1% and FEN1 inhibitor -8%.
Screening NC(=O)CSC1=N/C(=C\c2ccco2)C(=O)N1c1ccc(OC(F)F)cc1 returned Pol beta inh -23%, Pol kappa inh inconclusive, POLI inh 35µM*, POLH inh 32%, TDP1 block -2% and FEN1 inhibitor -9%.
`CC(=O)C[n+]1cccc(Br)c1` gave Pol kappa inh -8%, POLI inh 68% and FEN1 inhibitor -5%.
`Nc1ccc(S(=O)(=O)N2CCOCC2)cc1` gave Pol kappa inh 9%, POLI inh -14%, TDP1 block 1% and FEN1 inhibitor -3%.
Screening O=c1c2ccccc2oc2ccc(NCCCn3ccnc3)cc12 returned Pol beta inh 34%, Pol kappa inh -2%, POLI inh -8%, POLH inh -12% and FEN1 inhibitor inconclusive.
Screening CN(C)CC(C(=O)c1ccccc1)c1ccccc1 (stereo unspecified) returned Pol beta inh 2%, Pol kappa inh -1%, POLI inh 32µM*, POLH inh -15%, TDP1 block 0% and FEN1 inhibitor -1%.
CCSc1nnc(SCC(=O)Nc2cc(C)on2)s1 was read as Pol kappa inh inconclusive, POLI inh 45µM*, POLH inh inconclusive, TDP1 block inconclusive and FEN1 inhibitor 12%.
COc1cccc(NC(=O)CN(C)CC(=O)NCc2ccco2)c1 was read as Pol kappa inh -2%, POLI inh 13%, POLH inh -4%, TDP1 block 1% and FEN1 inhibitor -13%.
`COC(=O)c1ccc(NC(=O)CSc2cn(CC(=O)N3CCCCCC3)c3ccccc23)cc1` gave Pol beta inh 0%, Pol kappa inh 3%, POLI inh 26%, POLH inh -19%, TDP1 block 8% and FEN1 inhibitor -4%.

Source: PubChem BioAssay
